Screening results (PubChem)
NR2F2 inh: blocks human COUP-TFII nuclear receptor; HEK293T NGFI-A luciferase reporter, luminescence; inhibition, % at 8.6 µM; 370,000 tested, 0.7% active;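 active means inhibition above a per-plate cutoff, mean inhibition of test wells between control levels plus 3 SD, cut at about 38% in these data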;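 further: cells cotransfected with COUP-TFII expression vector driving the NGFI-A reporter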
Target sequence (P24468 whole entry, looked up): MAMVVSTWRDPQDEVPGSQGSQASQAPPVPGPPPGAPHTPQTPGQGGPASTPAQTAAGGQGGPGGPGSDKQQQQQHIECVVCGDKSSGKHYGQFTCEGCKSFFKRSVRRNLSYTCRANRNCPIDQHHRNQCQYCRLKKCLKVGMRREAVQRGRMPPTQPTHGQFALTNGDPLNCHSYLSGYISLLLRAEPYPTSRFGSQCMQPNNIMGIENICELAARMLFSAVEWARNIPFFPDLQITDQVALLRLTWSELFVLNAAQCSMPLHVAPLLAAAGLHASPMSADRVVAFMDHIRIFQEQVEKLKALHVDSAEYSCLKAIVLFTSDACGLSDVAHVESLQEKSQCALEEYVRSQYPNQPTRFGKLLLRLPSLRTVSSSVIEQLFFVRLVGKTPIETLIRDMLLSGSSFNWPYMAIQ
Gli-Sufu antag: antagonists of Gli-Sufu signaling; Sufu-KO-LIGHT fibroblasts, Gli luciferase reporter luminescence; inhibition, % at 5 µM; 340,000 tested, 0.74% active;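 active means inhibition above about 55%, limit read from the data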
TAG inh: triacylglycerol accumulation inhibition | H9c2 cells, Nile Red lipid (TAG) fluorescence; cells loaded with 200 µM oleic acid | inhibition, % at 12.5 µM | 230,000 tested, 0.66% active | AID 651582;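 active means pattern-corrected inhibition of lipid staining of at least 50% with the nuclear-stain viability signal not falling by more than 50%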
Cardio protect: modulators protecting cardiomyocytes from myocardial damage; AID 588492; H9c2 cardiomyocytes, H2O2 injury protection, ATPLite, 2 h; protection from H2O2 cell death, % at 20 µM; 360,000 tested, 0.63% active;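 active means compounds giving at least 50% protection of heart cells from peroxide-induced death in the single-dose screen, raw or plate-pattern-corrected value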
Jurkat NFkB inh: lowers PMA/ionomycin-induced NF-kB signal in Jurkat cells. PMA/ionomycin-induced NF-kB luciferase reporter, luminescence. inhibition, % at 4 µM. 330,000 tested, 0.53% active; in the data active means inhibition above about 50%
697 NFkB inh: inhibitors of the PMA/ionomycin-induced NF-kB reporter in 697 B cells; inhibition, % at 4 µM; 697 B-cell NF-kB luciferase reporter, 16 h; 330,000 tested, 0.33% active; in the data active means inhibition above about 35%
Gli antag conf: Gli-SUFU antagonism confirmation, single concentration. shares compounds with Gli-Sufu antag. Sufu-KO-LIGHT cells, Gli luciferase reporter, luminescence. inhibition, % at 5 µM. 2,500 tested, 40% active. AID 602428;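 active means mean inhibition at 5 µM reaching about 45%, limit read from the data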
Gli cytotox: cytotoxicity counter-screen for Gli-SUFU antagonists | cytotoxicity, % at 5 µM | Sufu-KO-LIGHT cells cytotoxicity, ATP luminescence | shares compounds with Gli-Sufu antag | 2,500 tested, 32% active;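 active means mean cytotoxicity at 5 µM above about 25%, limit read from the data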;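 further: cells exposed to compound overnight for roughly 16 to 18 hours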
Wnt3a cs: Wnt3a reporter inhibition counter-screen | inhibition, % at 6.25 µM | AID 651995 | 2,500 tested, 20% active | shares compounds with Gli-Sufu antag | Wnt-LIGHT cells, Wnt3a-driven luciferase reporter, luminescence;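 active means mean inhibition above about 25%, limit read from the data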
Gal4-VP16 ctr: inhibits VP16 reporter, flagging COUP-TFII antagonist hits | shares compounds with NR2F2 inh | HEK293 Gal4-VP16 luciferase reporter, luminescence | inhibition, % at 8.5 µM | 2,500 tested, 25% active | AID 687007; in the data active means inhibition above about 13%
NR2F2 inh conf: COUP-TFII (NR2F2) inhibition, confirmation assay. shares compounds with NR2F2 inh. HEK293 NGFI-A luciferase reporter, luminescence. inhibition, % at 8.5 µM. 2,500 tested, 45% active;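 active means mean inhibition over three repeats above a set limit taken from the earlier primary screen, cut at about 38% in these data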
Of the large screens only hits and unclear results are named; the others gave an inactive call (follow-up assays come after a bar, where shown). Most compounds without a hit are left out; they make up all but 2.6% or so of the library.

COc1ccc(C(=O)CSc2nnc(-c3cccnc3)n2-c2ccc(C)cc2)cc1	none (no result: Gli-Sufu antag, TAG inh, Cardio protect, Jurkat NFkB inh, 697 NFkB inh)
O=C(NCCc1cccc(Cl)c1)c1ccc(OC2CCN(Cc3ccccn3)CC2)cc1	NR2F2 inh 61 (no result: TAG inh) | Gli antag conf 50 | Gli cytotox inactive | Wnt3a cs inactive | Gal4-VP16 ctr inactive | NR2F2 inh conf 40
Cc1ccc(-c2nn3c(C)nnc3c3ccccc23)cc1S(=O)(=O)NCc1ccccc1	none (no result: TAG inh)
O=C(Nc1ccccc1)C1=C[C@@H](C2CCCCC2)C[C@@H](OCCCCO)O1	NR2F2 inh 40, Gli-Sufu antag 68 | Gli antag conf 80 | Gli cytotox inactive | Wnt3a cs inactive | Gal4-VP16 ctr inactive | NR2F2 inh conf inactive
O=C(NC1CCCCCCC1)c1cc(COc2ccc3ncccc3c2)on1	NR2F2 inh 62, Gli-Sufu antag 73 (no result: Jurkat NFkB inh, 697 NFkB inh) | Gli antag conf 73 | Gli cytotox 28 | Wnt3a cs inactive | Gal4-VP16 ctr inactive | NR2F2 inh conf 63
CCOC(=O)CC[C@@H]1CC[C@]2(CCCN(C(=O)c3ccccc3)C2)O1	none (no result: Gli-Sufu antag, TAG inh, Cardio protect, Jurkat NFkB inh, 697 NFkB inh)
CCOc1ccc(-c2nc(-c3cccnc3)no2)cc1	none
CCc1ccc(OC)c(S(=O)(=O)Nc2ccc(Cc3ccncc3)cc2)c1	NR2F2 inh 64, Gli-Sufu antag 57 (no result: TAG inh) | Gli antag conf 58 | Gli cytotox 44 | Wnt3a cs 29 | Gal4-VP16 ctr inactive | NR2F2 inh conf inactive
Cc1ccc(-n2ncc3c2CCCC3NC(=O)c2ccoc2)cc1C (stereo not drawn)	none
O=C(CSCc1ccc(Cl)cc1)N/N=C/c1ccccc1	none | Gli antag conf inactive | Gli cytotox inactive | Wnt3a cs inactive
COc1cccc(COc2cc3ccccc3nc2C)c1	NR2F2 inh 59 | Gli antag conf 58 | Gli cytotox 30 | Wnt3a cs inactive | Gal4-VP16 ctr inactive | NR2F2 inh conf 41
O=C(Nc1ccc(Br)cc1)c1ccc(F)c(S(=O)(=O)NCc2cccs2)c1	NR2F2 inh 72 | Gli antag conf 52 | Gli cytotox 43 | Wnt3a cs inactive | Gal4-VP16 ctr inactive | NR2F2 inh conf 56
CCC(C)OC(=O)c1[nH]c2c(c1C)C(=O)CC(c1ccc(N(C)C)cc1)C2 (stereo not drawn)	none (no result: TAG inh)
Nc1ncnc2c(C3OC(CO)C(O)C3O)c[nH]c12 (stereo not drawn)	NR2F2 inh 82, Gli-Sufu antag 87 (no result: Jurkat NFkB inh, 697 NFkB inh) | Gli antag conf 89 | Gli cytotox 85 | Wnt3a cs 101 | Gal4-VP16 ctr 49 | NR2F2 inh conf 81
Cc1nc(NCCc2ccc(S(N)(=O)=O)cc2)c2c(C)c(C)sc2n1	NR2F2 inh 48, Gli-Sufu antag 63 | Gli antag conf 59 | Gli cytotox 39 | Wnt3a cs inactive | Gal4-VP16 ctr inactive | NR2F2 inh conf inactive
CN(C)CCNC(=O)c1coc(=O)c(Br)c1	none
FC(F)(F)c1nc(N2CCCC2)ncc1-c1nnnn1-c1ccc(Cl)cc1	NR2F2 inh 38 | Gli antag conf 54 | Gli cytotox 45 | Wnt3a cs inactive | Gal4-VP16 ctr inactive | NR2F2 inh conf inactive
Cn1nc(C(C)(C)C)cc1C(=O)NCc1ccc2c(c1)OCO2	NR2F2 inh 60, Gli-Sufu antag 68 | Gli antag conf 68 | Gli cytotox 30 | Wnt3a cs 43 | Gal4-VP16 ctr inactive | NR2F2 inh conf 50
C=C(C)C#CCNCc1ccccc1	none (no result: Gli-Sufu antag, TAG inh, Cardio protect, Jurkat NFkB inh, 697 NFkB inh)
CCCNC(=O)C1CC(c2ccc(C(F)(F)F)cc2)=NO1 (stereo not drawn)	none
c1ccc(CCNc2ncnc3sccc23)nc1	none
COc1ccc(C(=O)NCc2nnc(SCC(=O)Nc3cc(OC)ccc3OC)o2)cc1	none (no result: TAG inh) | Gli antag conf inactive | Gli cytotox inactive | Wnt3a cs inactive
c1csc(CCNc2ncnc3sc4c(c23)CCC4)c1	NR2F2 inh 67, Gli-Sufu antag 56 | Gli antag conf 60 | Gli cytotox 30 | Wnt3a cs inactive | Gal4-VP16 ctr inactive | NR2F2 inh conf 46
O=C(CCN1C(=O)c2ccccc2C1=O)Nc1nc2ccccc2s1	none
O=C(C(=Cc1ccccc1)CN1CCCCC1)c1ccccc1	NR2F2 inh 52, Gli-Sufu antag 60 (no result: Jurkat NFkB inh, 697 NFkB inh) | Gli antag conf 77 | Gli cytotox inactive | Wnt3a cs 69 | Gal4-VP16 ctr 72 | NR2F2 inh conf 95
Cc1nnsc1C(=O)NC1CCCc2c1cnn2-c1ccccc1F (stereo not drawn)	NR2F2 inh 45 | Gli antag conf 45 | Gli cytotox inactive | Wnt3a cs 29 | Gal4-VP16 ctr inactive | NR2F2 inh conf 45
O=C(NC(Nc1nc2ccc([N+](=O)[O-])cc2s1)(C(F)(F)F)C(F)(F)F)c1cccnc1	NR2F2 inh 77, Gli-Sufu antag 84 | Gli antag conf 87 | Gli cytotox 35 | Wnt3a cs 81 | Gal4-VP16 ctr inactive | NR2F2 inh conf 70
C=c1[nH]cc(C(C)c2c(C)n(C)c3ccccc23)/c1=C/C (stereo not drawn)	none (no result: Gli-Sufu antag, TAG inh, Cardio protect, Jurkat NFkB inh, 697 NFkB inh)
Cn1cc(CNCc2ccc(OC(F)(F)F)cc2)c(-c2ccc3c(c2)OCCO3)n1	NR2F2 inh 48, Gli-Sufu antag 60 | Gli antag conf 63 | Gli cytotox 36 | Wnt3a cs 26 | Gal4-VP16 ctr inactive | NR2F2 inh conf 40
NC(Cc1ccc(C(F)(F)F)cc1)c1csc(Nc2ccc(C(=O)NCc3ccco3)cn2)n1 (stereo not drawn)	none (no result: Gli-Sufu antag, Jurkat NFkB inh, 697 NFkB inh)
Oc1ccc(Cl)cc1-c1cc(-c2cccc(Br)c2)n[nH]1	none (no result: TAG inh)
CCc1ccc(/C=C/c2c[nH]c3ccccc23)[n+](CC)c1	NR2F2 inh 40, Gli-Sufu antag 78 (no result: TAG inh) | Gli antag conf 83 | Gli cytotox 32 | Wnt3a cs 46 | Gal4-VP16 ctr inactive | NR2F2 inh conf 38
COc1ccc(CN2CN3CCc4ccccc4C3CS2(=O)=O)cc1 (stereo not drawn)	none (no result: Gli-Sufu antag, TAG inh, Cardio protect, Jurkat NFkB inh, 697 NFkB inh)
